This passage reports AC50 and outcome results from PubChem BioAssay (EPA / NIEHS).

The structures appear in SMILES notation. Calls of active or inactive are those of the source. The calls were made as follows: active = hit-call score of the fitted dose curve at least 0.9, where 1 is the maximum; inactive = score below 0.9.

Read-out in the experiment: Plasminogen activator inhibitor-1 (PAI1), SERPINE1 (gene 5054)
Briefly: BSK_BE3C_PAI1: BioMAP Diversity Plus: BE3C Assay for Plasminogen activator inhibitor-1 (PAI1) Biomarker Activity (AID 2283037). Particulars: primary human bronchial epithelial cells; actives raise or lower the signal. Here is the method:
BSK_BE3C is a cell-based, multiplexed-readout assay that uses bronchial epithelial cell, a human lung primary cell, with measurements taken at 24 hours after chemical dosing in a 96-well plate.BSK_BE3C_PAI1 is an assay component measured in the BSK_BE3C assay. It measures PAI-1 antibody related to regulation of gene expression using ELISA technology.Data from the assay component BSK_BE3C_PAI1 was analyzed into 1 assay endpoint. This assay endpoint, BSK_BE3C_PAI1, was analyzed with bidirectional fitting relative to DMSO as the negative control and baseline of activity. Using a type of binding reporter, gain or loss-of-signal activity can be used to understand changes in the signaling as they relate to the gene SERPINE1. Furthermore, this assay endpoint can be referred to as a primary readout, because this assay has produced multiple assay endpoints where this one serves a signaling function. To generalize the intended target to other relatable targets, this assay endpoint is annotated to the cytokine intended target family, where the subfamily is plasmogen activator inhibitor.
The levels of cell surface (or secreted, indicated by the prefix "s") biomarker endpoints were measured by ELISA. Overt cytotoxicity to cells in confluent adherent cultures (all systems other than the BT system) was assessed by measuring total protein levels using sulforhodamine B (SRB) staining in parallel cultures at the time of biomarker measurements, indicated as SRB endpoints. For proliferation assays for adherent cell types, individual cell types are cultured at sub-confluence and relative cell numbers quantified by SRB staining at time points optimized for each system (48 h: 3C and CASM3C systems; 72 h: BT and HDF3CGF systems; 96 h: SAg system). SRB was performed by staining cells with 0.1% SRB after fixation with 10% TCA and reading wells at 560 nm.Viability and proliferation of PBMC (T cells) was quantified by Alamar Blue reduction for the SAg and BT systems. For PBMC viability (referred to as PBMC Cytotoxicity within the assay endpoint names), cells were plated (75,000/well in a 96-well plate) and then chemical samples added for 1 h before addition of activators, SEB and TSST-1 (20 ng/mL final concentration each). Cells were incubated for 90 h. Then, Alamar Blue (20 uL/well) (Invitrogen, Cat DAL1100) was added for 6 h, and the plates were read with a fluorescence microplate reader at 546/580 nm (excitation/emission). For PBMC proliferation, cells were plated and activated as above but incubated for only 16 h prior to addition of Alamar Blue. Plates were read after 6 h.
In general, AC50 refers to the concentration at which the activity in the assay is half-maximal. As to `Cc1cc(Cl)ccc1N`, the AC50 is 3.97 µM (active). Turning to `OCCCCO`, the outcome was inactive.

For `Cc1ccc2nc3sc(=O)sc3nc2c1`, the result was inactive. Same read-out and setting: under `Cc1c([N+](=O)[O-])c(C)c([N+](=O)[O-])c(C(C)(C)C)c1[N+](=O)[O-]` stands “inactive”. `CCCCCCCCCCCCc1cccc(S(=O)(=O)O)c1`: the concentration at half-maximal activity (AC50) was 23.7 µM (active). Same read-out and setting: as for `O=S(=O)(C(Cl)(Cl)Cl)C(Cl)(Cl)Cl`, the figure is 3.87 µM (active). Turning to `Nc1ccc(N)cc1`, the result was inactive. Still for that read-out and setting: as for `Oc1ccc(Cc2ccc(O)cc2)cc1`, the entry is “inactive”. Take `OC(Cc1ccccc1Cl)(Cn1[nH]cnc1=S)C1(Cl)CC1` (stereo not given): the AC50 was 6.3 µM (active). As to `O=C(O)COc1cc(Cl)c(Cl)cc1Cl`, the outcome was inactive.

Turning to `O=C(O)C1(c2ccc3c(c2)OC[C@H](Cc2ccc(-c4ccccc4)cc2)[C@H]3O)CCCC1`, the AC50 is 12.4 µM (active). With `Oc1c(Br)cc(Br)cc1Br`, the outcome was inactive.

With `CC(C)=CC1C(C(=O)OCc2cccc(Oc3ccccc3)c2)C1(C)C` (stereo not given), the result was inactive. As for `Clc1cccc(Cl)c1`, the outcome was inactive. The same measure, in the same setting: under `N#Cc1cccnc1` stands “inactive”; under `CCOC(=O)CCN(SN(C)C(=O)Oc1cccc2c1OC(C)(C)C2)C(C)C`, “inactive”.

Consider `O=C(Cc1ccccc1)OCCc1ccccc1`, for which the outcome was inactive. Same read-out and setting: under `CC(C=O)Cc1ccc2c(c1)OCO2` (stereo not given) stands “inactive”; under `CN(C)C(=S)S`, “inactive”.

On to `[Cl][Sn]([c]1ccccc1)([c]1ccccc1)[c]1ccccc1`, for which the AC50 was 0.992 µM (active).

For the compound `Oc1cccc(-c2ccccc2)c1`, the outcome was inactive. `OCCN(CCO)CCO`: the result was inactive. Same read-out and setting: under `Cc1cc(Cl)ccc1OC(C)C(=O)O` (stereo not given) stands “inactive”; under `CCOP(=S)(OCC)OP(=S)(OCC)OCC`, “inactive”; under `Clc1cccc(Cl)c1Cl`, “inactive”. Still for that read-out and setting: under `CC1(C)[C@H](C(=O)O[C@H](C#N)c2cccc(Oc3ccccc3)c2)[C@@H]1/C=C(\Cl)C(F)(F)F` stands “inactive”. Take `NC(=O)CCl`: the result was inactive.

As to `Oc1c(Cl)cc(Cl)cc1Cl`, the result was inactive. Same read-out and setting: under `CCCCCCCCCCCCN(C)C` stands “inactive”. On to `Cc1cccc(OP(=O)(Oc2cccc(C)c2)Oc2cccc(C)c2)c1`, for which the AC50 is 2.76 µM (active).

Regarding `Cc1cc(C(C)(C)c2ccc(O)c(C)c2)ccc1O`, the AC50 is 10 µM (active).

On to `C=CC(Cl)CCl` (stereo not given), for which the result was inactive. On the same count and under the same terms, as for `CC(C)(COCC1CO1)COCC1CO1` (stereo not given), the entry is “inactive”; as for `CCOP(=O)(OCC)SCCSCC`, “inactive”; as for `c1ccc2sc(SNC3CCCCC3)nc2c1`, “inactive”.

`Cc1ccccc1OP(=O)(Oc1ccccc1)Oc1ccccc1`: the outcome was inactive. Turning to `Cc1ccc(OP(=O)(Oc2ccc(C)cc2C)Oc2ccc(C)cc2C)c(C)c1`, the AC50 is 6.01 µM (active). For the compound `CC(C)(C)c1cc([N+](=O)[O-])cc(C(C)(C)C)c1O`, the result was inactive.

Turning to `O=C(N[C@H]1CN2CCC1CC2)c1ccc2c(c1)OCCO2`, the result was inactive.

Take `COCC(=O)N(c1c(C)cccc1C)[C@H](C)C(=O)OC`: the outcome was inactive.
